Laboratory results: PubChem BioAssay AID624037 (The Scripps Research Institute Molecular Screening Center, 2012)
About 700 (0.19%) of roughly 360,000 compounds were called active.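 The calls were made as follows: active = activation above the run's mean over test compounds plus 3 SD (cut at about 23% in these data); inactive = the rest.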 Only a selection was taken, and actives are over-represented in it overall.

molecular target: Muscarinic acetylcholine receptor M5 (Homo sapiens) (UniProt P08912); test: CHRM5 activators raising intracellular calcium – CHO-K1 cells, Fluo-8 calcium fluorescence, primary screen (AID 624037); conditions: CHO-K1 hM5 cells, at 3 µM, hits give high values, 0% DMSO wells, 100% maximal acetylcholine response;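 also: signal is peak over basal fluorescence ratio across the kinetic read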
Sequence (P08912 whole entry, looked up): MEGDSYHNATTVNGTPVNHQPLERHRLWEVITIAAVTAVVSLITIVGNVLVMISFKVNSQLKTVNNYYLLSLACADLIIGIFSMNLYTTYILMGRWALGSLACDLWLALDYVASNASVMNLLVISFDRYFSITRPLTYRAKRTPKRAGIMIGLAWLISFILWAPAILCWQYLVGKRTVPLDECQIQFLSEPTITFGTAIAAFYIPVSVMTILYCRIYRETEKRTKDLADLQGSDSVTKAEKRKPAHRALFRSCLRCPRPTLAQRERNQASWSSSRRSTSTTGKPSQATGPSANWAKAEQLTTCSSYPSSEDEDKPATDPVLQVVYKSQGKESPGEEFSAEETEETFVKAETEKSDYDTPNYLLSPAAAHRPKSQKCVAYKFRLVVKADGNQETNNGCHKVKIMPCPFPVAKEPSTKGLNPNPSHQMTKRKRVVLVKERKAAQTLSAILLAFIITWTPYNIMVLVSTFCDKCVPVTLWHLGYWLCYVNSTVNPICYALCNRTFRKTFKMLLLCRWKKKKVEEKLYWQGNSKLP

Structure (SMILES) | activation
COc1cc(N2C(=O)CC3(CCCC3)CC2=O)cc(OC)c1OC | 1.4% (inactive)
N#CC1(NC(=O)COC(=O)CCN=C2NS(=O)(=O)c3ccccc32)CCCCC1 | -5.2% (inactive)
Cc1cc(C)cc(NC(=O)N(C)Cc2ccccc2)c1 | -2.57% (inactive)
O=C(Cc1ccc(Cl)cc1)NC(=S)Nc1ccccc1O | 75.2% (active)
Cc1nn(C)cc1N1C(=O)c2cccc3c(N)ccc(c23)C1=O | 91.9% (active)
Cc1nc(C(=O)Nc2ccc(Cl)cc2)sc1C1(C)CC(c2ccccc2)=NO1 (stereo not given) | 1.09% (inactive)
C[C@@H]1CN([C@@H](C)CO)S(=O)(=O)c2ccc(-c3ccc(C(=O)N(C)C)cc3)cc2O[C@@H]1CN(C)Cc1ccccc1C(=O)O | -0.69% (inactive)
CCOc1ccc(CNC(=O)CCC(=O)N2CCSc3ccccc32)cc1 | 3.47% (inactive)
CCOC(=O)C=Cc1ccc(C(=O)OCC)[nH]1 | 5.25% (inactive)
COC(=O)c1sccc1-n1cccc1C(=O)C(=O)N1CCCCC1 | -2.31% (inactive)
CC(C)(C)OC(=O)C[C@@H]1C/C=C\C[C@@H](CC(=O)NCCO)C(=O)N[C@H](Cc2c[nH]c3ccccc23)COC1=O | -0.08% (inactive)
COc1ccc(Cl)cc1NC(=O)CCS(=O)(=O)c1cc2c(cc1C)NC(=O)CO2 | 38% (active)
COCCNc1ccc(-c2n[nH]c(=O)c3ccccc23)cc1[N+](=O)[O-] | -2.62% (inactive)
O=C(Cn1cc(C(=O)C2CC2)c2ccccc21)Nc1ccccc1Cl | 1.64% (inactive)
O=C(COc1ccc([N+](=O)[O-])cc1Cl)Nn1cnnc1 | -0.29% (inactive)
CC1CCN(S(=O)(=O)c2ccc3ncn(CC(=O)N(C)C4CCCCC4)c(=O)c3c2)CC1 | -0.64% (inactive)
O=C1C(Sc2cccc(F)c2)=C[C@@]2(O)CC[C@@H](O)[C@]1(Sc1cccc(F)c1)[C@H]2O | -1.89% (inactive)
COc1ccc(N2C(=O)C3C(C2=O)C(C(=O)c2ccccc2)N2CCCC32)cc1 (stereo not given) | 1.81% (inactive)
CCn1c(-c2ccoc2C)n[nH]c1=S | -2.69% (inactive)
CC(C)C(=O)Nc1ccc2c3c(cccc13)CC2 | -5.26% (inactive)
Cc1ccc(CNC(=O)c2cccc3c2C(=O)c2ccc(N4CCC(C)CC4)cc2S3(=O)=O)cc1 | 4.93% (inactive)
O=C(CCCN=C1NS(=O)(=O)c2ccccc21)OCC(=O)c1ccc(F)c(F)c1 | 37.2% (active)
COc1cc(OC)c(-n2cc(-c3ccc(Cl)cc3)[nH]c2=O)cc1Cl | 42.8% (active)
COC(=O)c1ccc(OC(=O)c2nn(C)cc2Cl)c(OC)c1 | -3.16% (inactive)
CCc1sc(C(=O)N2CCN(CC(=O)Nc3cccc(F)c3)CC2)cc1C | -3.37% (inactive)
